Source: PubChem (National Center for Advancing Translational Sciences (NCATS))
Marburg entry inh – blocks Marburg virus binding to or entry into cells; Marburg virus pseudotyped entry inhibition, cell reporter; Potency, µM (titrated, usually from 37.8 µM), actives largely listed as inhibitors; actives 1.8% (n = 300,000); AID 540276; calls by dose curve; tested in HEK293 cells
HCMV antiviral – inhibitors of human cytomegalovirus; actives 4.5% (n = 410,000); HFF cells, HCMV-luciferase reporter, 72 h; hits give low values; activity change, negative = inhibition, % at 57.5 µM; AID 1259415; in the data active means activity change below about -60%; inconclusive means no clear call, values can overlap the other calls; inactive means above about -39%
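Screen run at 2 compound doses on HFFs infected with reporter HCMV, MOI 1 PFU/cell. Luciferase activity from cell lysates at 72 h post infection gave inhibition relative to buffer-only and Salinomycin wells.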
HCV inhibitor – blocks hepatitis C virus. Huh7.5.1 HCVcc-Cre infection, luciferase reporter, 44 h. Potency, µM (highest dose often 41.8 µM), hits mostly inhibitors. actives 3.4% (n = 340,000); active means well fitted inhibition curve with a large enough effect; inconclusive means small, poorly fitted or top-dose-only effect, or another doubt; inactive means no such curve, though single readings can be large or run the other way
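Cells (1,000/well) were plated 4 h before compound, then infected with HCVcc-Cre virus (~0.5 moi). After 44 h further culture, infection was read as luciferase luminescence following a 15 min substrate incubation at room temperature.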
Lassa entry inh – inhibitors of Lassa virus binding or cell entry; Potency, µM (highest dose often 37.9 µM), actives largely listed as inhibitors; AID 540256; Lassa virus pseudotype entry inhibition, cell reporter; actives 1.2% (n = 300,000); calls by dose curve; tested in HEK293 cells; further: nearly all actives have a fitted effect of over 50% in size
FMDV inh – foot and mouth disease virus antiviral activity; Potency, µM (series often up to 57.9 µM), hits mostly inhibitors; FMDV antiviral cell-based qHTS; actives 1.2% (n = 410,000); AID 1159524; calls by dose curve; tested in HEK293T cells; further: read-out not given here; nearly all actives have a fitted effect of over 45% in size
A number is an active result; - = inactive; ? = inconclusive; . = no result given; [ ] = remark or other dose. Only some compounds are listed: those with a hit (about 7.9% of all), similar ones and a draw of the others.

SMILES	Marburg entry inh	HCMV antiviral	HCV inhibitor	Lassa entry inh	FMDV inh
CSc1nc(O)c(C(c2ccc(O)cc2)c2c(O)nc(SC)[nH]c2=O)c(=O)[nH]1	.	-68.7	-	.	-
COC(=O)C1=C(c2ccccc2OCc2ccccc2)C[C@@H]2CC[C@H]1N2C(=O)NCc1ccc([N+](=O)[O-])cc1	.	-	13µM	.	-
N#CC1CN(Cc2ccccc2)CN(Cc2ccccc2)C1	?	-62.5	-	-	-
O=C(Nc1ccccc1N1CCCCC1)c1ccc(F)c(S(=O)(=O)N2CCOCC2)c1	-	-	10µM	-	-
O=C(NCC(c1ccc2c(c1)OCO2)N1CCOCC1)c1ccccc1F (configuration not stated)	.	-	.	-	-
COc1ccccc1CNC(=O)CCC(=O)N1CC(C)Sc2ccccc21 (configuration not stated)	.	-	-	-	-
O=C(Nc1cccnc1)c1ccc(N2CCOCC2)c([N+](=O)[O-])c1	.	-	?	.	-
COc1cc(N=c2ssnc2Cl)c(OC)cc1Cl	16.4µM	-	?	?	?
CC1CCN(c2ccc(C(=O)Nc3ccc4c(c3)OCO4)cc2[N+](=O)[O-])CC1	?	-60.8	4.47µM	-	-
COC(=O)N[C@@H](c1ccco1)[C@]1(C(C)=O)CCCC1=O	-	.	.	.	.
COc1ccc(/C=C2\SC(=N)N(c3nccs3)C2=O)cc1OC	?	-93.7	?	-	?
O=C(Nc1nc(-c2ccccc2)c(-c2ccccc2)o1)c1ccc(F)cc1	10µM	-	?	-	-
COc1ccc(N=C2C(=O)N3c4c(cccc42)C(C)=CC3(C)C)cc1	?	-62.6	?	-	?
O=C(NNC1=NS(=O)(=O)c2ccccc21)c1ccc(Cl)cc1	.	?	-	.	-
Cc1ccnc(N/C=C(/NC(=O)c2ccccc2)C(=O)N/N=C\c2ccc(F)cc2)n1	-	-	-	-	-
Cc1ccc(OCC(O)Cn2c3ccccc3c3ccccc32)cc1 (configuration not stated)	-	-	?	?	.
Cc1cnc(NC(=O)C2COc3ccccc3O2)s1 (configuration not stated)	7.9µM	?	-	?	-
Cc1c(C(=O)N2CCCC2)sc2ncnc(NCCCN3CCOCC3)c12	.	.	.	.	-
CCOc1ccc(CN(C)Cc2cc(=O)oc3c(C)c(C)ccc23)cc1OC	?	-	11µM	?	?
Cc1cccc(Oc2nc(-c3ccncc3)nc3ccccc23)c1	?	-	7.08µM	-	-
COc1cccc(NC(=O)COC(=O)c2c3c(nc4ccccc24)CCC(C)C3)c1 (configuration not stated)	7.3µM	-	2µM	18.3µM	31.6µM
Cc1ccc(C(=O)N2CC(=O)NC(=O)C2)cc1	-	-	-	-	-
CCc1ccccc1OCC(=O)Nc1cccc(S(=O)(=O)NC2=NCCC2)c1	.	-	?	.	-
Cc1nc(NC(=O)CSc2nnc(C3CC3)n2N)c(Cl)cc1Cl	.	-	-	.	-
Cc1cc(C)c(NC(=S)NC(=O)c2ccc(-c3ccccc3)cc2)c(C)c1	?	-84.0	-	8.91µM	?
SMILES	Marburg entry inh	HCMV antiviral	HCV inhibitor	Lassa entry inh	FMDV inh
O=C(c1ccc(-c2nc3ccccc3s2)s1)N1CCOCC1	?	-72	?	3.5µM	8.9µM
CCC(C)[C@H](NC(=O)[C@@H]1Cc2c([nH]c3ccccc23)C2c3ccccc3C(=O)N21)C(=O)N1CCC[C@@H]1C(=O)O (some centres not stated)	.	-	-	.	-
COc1ccc(F)cc1-c1cc(C(=O)NCc2cc(C(F)(F)F)cc(C(F)(F)F)c2)[nH]n1	.	-	.	.	-
COc1ccc(C(=O)c2sc(Nc3ccccc3)c(C(=O)Nc3ccc(OC)c(OC)c3)c2N)cc1	-	-	-	-	-
Cc1cccc(C(=O)N2CCC(C)(C(=O)NS(=O)(=O)C3CC3)C2)c1C (configuration not stated)	.	-	.	.	-
Cc1cccc(OCc2nnc(SCC(=O)N3CCN(c4ccccc4)CC3)o2)c1C	-	-	-	-	?
CC(NC(=O)/C=C/c1ccc(Br)cc1)c1ccccc1 (configuration not stated)	?	-	-	15µM	-
CC(C)(C)OC(=O)NCCCCCNC(=O)c1nc[nH]c1C(=O)NCCCCCNC(=O)OC(C)(C)C	.	-75.1	10µM	.	12.6µM
COC(=O)CN1C(=O)[C@H]2[C@@H](c3ccc(C)o3)N3C(=O)CN(CC4CC4)C(=O)[C@@]3(Cc3ccccc3)[C@H]2C1=O	.	-93	-	.	-
Cc1ccccc1C(=O)N1Cc2cnnn2-c2ccccc2C1C#N (configuration not stated)	.	-	-[8.37 µM]	.	-
O=C(COc1ccccc1)N1CCN(c2nnc(-c3ccccc3)c3ccccc23)CC1	?	?	?	-	?
CCOC(=O)[C@]12C[C@]3(OC)CCN(C(=O)N[C@@H]1c1ccccc1)[C@@H]32	-	.	.	-	.
COc1ccc(-c2csc(C(C)(O)c3cccnc3)n2)cc1 (configuration not stated)	.	-69	.	.	-
O=c1c2cccc3c2c(nn1CN1CCOCC1)-c1ccccc1-3	?	.	?	?	-
CCOc1ccc(NS(=O)(=O)c2ccc3c(c2)CCN3C(C)=O)cc1	-	-	-	?	-
CCN1CCN(C(=O)c2cnn(-c3ncc4c(n3)-c3ccccc3CCC4)c2COC)CC1	.	.	.	.	-
CCn1c(COc2c(C)cccc2C)nnc1SCC(=O)N1CCN(c2ccccc2)CC1	?	?	35µM	?	?
C=CC[C@@H](CC(=O)N[C@@H](CO)Cc1ccccc1)C(=O)N[C@H](COC(=O)[C@@H](CC=C)CC(=O)OC(C)(C)C)Cc1c[nH]c2ccccc12	.	-	?	.	35µM
CCOc1ccc(NC(=O)c2c(Nc3ccccc3C)sc(C(=O)c3ccc(Cl)cc3)c2N)cc1	.	-	.	-	?
Cc1ccc(NC(=O)c2cc3c(s2)CCC3)cc1S(=O)(=O)N1CCOCC1	-	-65	7.9µM	-	?
CCOc1ccc(OCC)c(NC(=O)c2cnn(-c3ccc(F)cc3)c2-n2cccc2)c1	.	-	.	-	-
CC(C(=O)Nc1ccccc1C(F)(F)F)n1nc(-c2ccccc2)c2c(c1=O)CCCC2 (configuration not stated)	?	-	.	-	-
Cc1nn(C(=O)c2cccc(Cl)c2)c(C)c1S(=O)(=O)N1CCOCC1	.	-	.	-	?
Cc1cccc(C)c1NC(=O)C(c1ccncc1)n1c(=O)c(-c2ccco2)nc2ccccc21 (configuration not stated)	.	-	.	.	-
Cc1cc(C)cc(N(CCC(=O)Nc2nnc(C3CC3)s2)S(=O)(=O)c2ccc(Cl)cc2)c1	?	-61	?	-	-
SMILES	Marburg entry inh	HCMV antiviral	HCV inhibitor	Lassa entry inh	FMDV inh
Cc1cc(C)c(S(=O)(=O)N2Cc3ccccc3-n3nncc3C2)c(C)c1	.	?	.	.	22µM
Cc1ccc(-c2nnc(NC3CCCCC3)c3ccccc23)cc1S(=O)(=O)N1CCN(C)CC1	?	-74	-	?	.
O=C(OCc1ccccc1)N1CCC2CC1c1cc(N3CCOCC3)ccc12 (configuration not stated)	.	-	0.32µM	.	-
COC(=O)C1=CN(c2ccc(C(C)(C)C)cc2)C(N)=C(C#N)C1c1cccc([N+](=O)[O-])c1 (configuration not stated)	.	-	.	.	-
C=CCn1c(-c2ccccc2)c[nH]c1=S	-	-	-	-	-
O=C(Nc1cc(Sc2nc3ccccc3s2)cc([N+](=O)[O-])c1)c1ccccc1	?	-	?	-	?
COc1cccc(C(c2sc3nc(-c4ccco4)nn3c2O)N2CCC(C)CC2)c1 (configuration not stated)	.	-	.	-	-
CC(C)Cc1ccc(CN2CCCC(NC(=O)c3ccnn3C)C2)cc1 (configuration not stated)	10µM	-79.6	11.2µM	?	?
COc1ccc(N2Cc3ccccc3C2=NC(=O)c2cccc([N+](=O)[O-])c2)cc1	-	-	-	-	-
Cc1ccc(N2CCN(CC(O)COc3cccc(C)c3)CC2)cc1 (configuration not stated)	.	-62	-	.	-
